According to PubChem BioAssay (Tox21):
Results filed as inconclusive are left out. Activity calls are given as the source filed them. Unless noted, the call rests on the fitted dose curve.

How the values were obtained:
[1] = Nuclear factor erythroid 2-related factor 2/antioxidant responsive element (Nrf2/ARE) small molecule agonists: qHTS cell viability counter screen in human keratinocytes (AID 1919968; active means well fitted curve in the direction sought with a large enough effect in the repeat runs; an effect the other way counts as inactive or inconclusive; further: nearly all actives have a fitted effect of over 55% in size; further: potency means the concentration at half of the fitted maximal effect)
Procedure, shortened: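 KeratinoSens cells (HaCaT keratinocytes stably carrying an ARE-luciferase reporter) were seeded at 1,500 cells/well and rested 5 h at 37 C/5% CO2. They were then exposed to compounds in DMSO for 23 h. Viability was read by CellTiter-Fluor fluorescence after 1 h.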

[2] = Nuclear factor erythroid 2-related factor 2/antioxidant responsive element (Nrf2/ARE) small molecule agonists: luciferase reporter gene qHTS assay in human keratinocytes (AID 1919969); further: nearly all actives have a fitted effect of over 35% in size; further: potency means the concentration at half of the fitted maximal effect
[3] = target: Gonadotropin-releasing hormone receptor (Homo sapiens) (UniProt P30968); assay: Human gonadotropin-releasing hormone receptor (GnRHR) small molecule agonists, calcium flux assay in GnRHR-HEK293 cells (AID 1920063); further: nearly all actives have a fitted effect of over 35% in size; further: potency means the concentration at half of the fitted maximal effect
Gonadotropin-releasing hormone receptor (Homo sapiens), sequence (P30968 whole entry, looked up): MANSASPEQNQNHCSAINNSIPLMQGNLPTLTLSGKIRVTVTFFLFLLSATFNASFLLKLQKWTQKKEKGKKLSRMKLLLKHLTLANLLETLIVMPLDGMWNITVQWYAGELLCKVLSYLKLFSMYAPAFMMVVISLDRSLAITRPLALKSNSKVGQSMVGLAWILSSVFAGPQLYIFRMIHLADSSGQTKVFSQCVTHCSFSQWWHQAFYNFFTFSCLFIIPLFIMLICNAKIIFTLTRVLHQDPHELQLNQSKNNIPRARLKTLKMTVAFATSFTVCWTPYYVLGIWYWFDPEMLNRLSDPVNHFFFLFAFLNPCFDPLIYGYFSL
Procedure, shortened: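 HEK293 cells stably expressing human GnRHR were plated 18 h at 37 °C, loaded with calcium dye 1 h at 37 °C, then given compound in agonist mode; fluorescence (Ex/Em 480/540) read kinetically for 3 min at 1 s intervals.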

[4] = target: KiSS-1 receptor (Homo sapiens) (UniProt Q969F8); assay: Human kisspeptin (KISS1R) small molecule agonists, calcium flux assay in KISS1R-HEK293 cells (AID 1920064; active means well fitted curve in the direction sought with a large enough effect in the repeat runs; an effect the other way counts as inactive or inconclusive)
KiSS-1 receptor (Homo sapiens), sequence (Q969F8 whole entry, looked up): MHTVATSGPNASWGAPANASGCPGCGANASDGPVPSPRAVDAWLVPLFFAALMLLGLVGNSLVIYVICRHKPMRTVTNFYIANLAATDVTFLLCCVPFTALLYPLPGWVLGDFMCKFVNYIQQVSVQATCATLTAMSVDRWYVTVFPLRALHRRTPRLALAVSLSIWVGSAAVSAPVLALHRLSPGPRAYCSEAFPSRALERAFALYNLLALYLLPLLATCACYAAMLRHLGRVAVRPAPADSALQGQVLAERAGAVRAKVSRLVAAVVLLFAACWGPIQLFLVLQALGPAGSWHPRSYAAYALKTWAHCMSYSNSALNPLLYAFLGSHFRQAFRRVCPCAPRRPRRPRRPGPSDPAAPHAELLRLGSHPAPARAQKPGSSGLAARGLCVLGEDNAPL
Procedure, shortened: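 HEK293 cells stably expressing human KISS1R were plated 18 h at 37 °C, loaded with calcium dye for 1 h at 37 °C, then given compound by pin tool. Fluorescence (Ex/Em 480/540) was read kinetically for 3 min.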

[5] = G protein-coupled receptor (GPCR) small molecule agonists, calcium flux assay: HEK293 wild type cell line counter screen (AID 1920065); further: potency means the concentration at half of the fitted maximal effect
Procedure, shortened: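 Cells were plated and cultured 18 h at 37 C/5% CO2, then loaded with calcium dye for 1 h at 37 C. Compounds in DMSO were pin-transferred in agonist mode, and fluorescence (Ex/Em 480/540) was read kinetically for 3 min at 1 s intervals.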

[6] = p53 small molecule agonists, cell-based qHTS assay with human liver microsomes: qHTS cell viability counter screen (AID 1963579); further: nearly all actives have a fitted effect of over 45% in size; further: potency means the concentration at half of the fitted maximal effect
Procedure, shortened: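 In this multiplexed counter screen, the reporter plates were subsequently treated with CellTiter-Glo so that cell viability, reflected by luminescence, could be recorded for p53RE-bla cells dosed 16 h with compounds under microsomal activation (HLM and NADPH).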

[7] = p53 small molecule agonists, cell-based qHTS assay with rat liver microsomes: qHTS cell viability counter screen (AID 1963580); further: nearly all actives have a fitted effect of over 45% in size; further: potency means the concentration at half of the fitted maximal effect
Procedure, shortened: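 In HCT-116 cells carrying a p53 response element-bla reporter, compounds were metabolically activated in situ by rat liver microsomes with NADPH over 16 h. Cell ATP content then served as the cytotoxicity measure.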

[8] = p53 small molecule agonists, cell-based qHTS assay: qHTS cell viability counter screen (AID 1963581); further: nearly all actives have a fitted effect of over 45% in size; further: potency means the concentration at half of the fitted maximal effect
Procedure, shortened: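 p53RE-bla HCT-116 cells were exposed to compounds for 16 h at 37 C; after the beta-lactamase FRET read in the same wells, CellTiter-Glo was added and luminescence (intracellular ATP) read after 30 min at room temperature.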

[9] = target: 5-hydroxytryptamine receptor 2A (Homo sapiens) (UniProt P28223); assay: 5-hydroxytryptamine receptor 2A (HTR2A) small molecule antagonists, cell-based qHTS assay (AID 1963586); further: nearly all actives have a fitted effect of over 45% in size; further: potency means the concentration at half of the fitted maximal effect
5-hydroxytryptamine receptor 2A (Homo sapiens), sequence (P28223 whole entry, looked up): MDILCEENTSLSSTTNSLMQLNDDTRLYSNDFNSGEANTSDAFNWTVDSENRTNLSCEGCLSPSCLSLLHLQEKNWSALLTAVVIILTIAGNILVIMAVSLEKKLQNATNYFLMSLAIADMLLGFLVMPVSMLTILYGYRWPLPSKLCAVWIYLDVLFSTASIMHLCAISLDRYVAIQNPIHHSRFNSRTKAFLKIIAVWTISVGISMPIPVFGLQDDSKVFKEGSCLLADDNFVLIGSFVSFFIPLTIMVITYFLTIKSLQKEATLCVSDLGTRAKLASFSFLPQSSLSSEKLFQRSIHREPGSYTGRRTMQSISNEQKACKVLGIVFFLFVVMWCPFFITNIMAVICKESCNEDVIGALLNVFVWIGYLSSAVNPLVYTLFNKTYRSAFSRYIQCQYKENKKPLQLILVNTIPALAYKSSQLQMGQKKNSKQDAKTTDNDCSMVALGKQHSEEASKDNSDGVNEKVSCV
Procedure, shortened: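 Antagonist-mode intracellular calcium assay: DOI (4 nM) added after 5 min compound pre-incubation at room temperature to dye-loaded HTR2A-CHO cells. Fluorescence followed for 3 min, sampled every second.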

[10] = target: 5-hydroxytryptamine receptor 2A (Homo sapiens) (UniProt P28223); assay: 5-hydroxytryptamine receptor 2A (HTR2A) small molecule agonists, cell-based qHTS assay (AID 1963587); further: nearly all actives have a fitted effect of over 30% in size; further: potency means the concentration at half of the fitted maximal effect
Procedure, shortened: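 HTR2A-CHO cells, plated 18 h at 37 C/5% CO2, dye-loaded 1 h at 37 C; compounds in DMSO added by pin tool (agonist mode). Intracellular calcium flux read as kinetic fluorescence on FDSS over 2 min at 1 s intervals.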

[11] = target: Muscarinic acetylcholine receptor M1 (Homo sapiens) (UniProt P11229); assay: Cholinergic receptor muscarinic 1 (CHRM1) small molecule antagonists, cell-based qHTS assay (AID 1963588); further: nearly all actives have a fitted effect of over 40% in size; further: potency means the concentration at half of the fitted maximal effect
Muscarinic acetylcholine receptor M1 (Homo sapiens), sequence (P11229 whole entry, looked up): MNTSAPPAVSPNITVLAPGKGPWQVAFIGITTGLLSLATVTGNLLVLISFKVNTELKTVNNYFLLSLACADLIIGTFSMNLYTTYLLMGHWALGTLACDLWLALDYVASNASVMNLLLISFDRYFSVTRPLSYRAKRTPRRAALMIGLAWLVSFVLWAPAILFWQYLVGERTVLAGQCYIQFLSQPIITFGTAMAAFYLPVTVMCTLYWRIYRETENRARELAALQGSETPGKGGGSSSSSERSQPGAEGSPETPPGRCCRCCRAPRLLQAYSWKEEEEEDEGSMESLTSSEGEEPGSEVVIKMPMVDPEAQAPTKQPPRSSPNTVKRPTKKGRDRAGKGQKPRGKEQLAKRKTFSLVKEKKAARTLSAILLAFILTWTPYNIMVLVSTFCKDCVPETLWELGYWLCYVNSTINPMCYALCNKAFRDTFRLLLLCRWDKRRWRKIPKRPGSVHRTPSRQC
Procedure, shortened: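 CHRM1-CHO calcium-flux assay, antagonist mode. Cells were seeded 18 h, dye-loaded 1 h at 37 C and given compound for 5 min at RT, then acetylcholine was added at 50nM. FDSS fluorescence was read 3 min; 15 concentrations, three runs.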

[12] = target: Muscarinic acetylcholine receptor M1 (Homo sapiens) (UniProt P11229); assay: Cholinergic receptor muscarinic 1 (CHRM1) small molecule agonists, cell-based qHTS assay (AID 1963589); further: nearly all actives have a fitted effect of over 35% in size
Procedure, shortened: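 CHO cells stably expressing human CHRM1, seeded 18 h at 37 C/5% CO2, dye-loaded 1 h at 37 C, then given compound in agonist mode; intracellular calcium fluorescence read kinetically at 1 s intervals. Fifteen concentrations, three independent runs.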

[13] = cAMP Responsive Elements (CRE) small molecule agonists, cell-based qHTS assay (AID 1963590)
Procedure, shortened: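 CRE-bla HEK 293T cells in DMEM with 10% dialyzed FBS, NEAA, pyruvate and 25 mM HEPES were plated 18 h at 37 C/5% CO2, then exposed to compounds in DMSO for 3 h before LiveBLAzer B/G FRET substrate addition.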

[14] = target: Beta-2 adrenergic receptor (Homo sapiens) (UniProt P07550); assay: Adrenergic beta2 receptor (ADRB2) small molecule antagonists, cell-based qHTS assay (AID 1963592); further: series mostly up to about 92 µM; nearly all actives have a fitted effect of over 50% in size
Beta-2 adrenergic receptor (Homo sapiens), sequence (P07550 whole entry, looked up): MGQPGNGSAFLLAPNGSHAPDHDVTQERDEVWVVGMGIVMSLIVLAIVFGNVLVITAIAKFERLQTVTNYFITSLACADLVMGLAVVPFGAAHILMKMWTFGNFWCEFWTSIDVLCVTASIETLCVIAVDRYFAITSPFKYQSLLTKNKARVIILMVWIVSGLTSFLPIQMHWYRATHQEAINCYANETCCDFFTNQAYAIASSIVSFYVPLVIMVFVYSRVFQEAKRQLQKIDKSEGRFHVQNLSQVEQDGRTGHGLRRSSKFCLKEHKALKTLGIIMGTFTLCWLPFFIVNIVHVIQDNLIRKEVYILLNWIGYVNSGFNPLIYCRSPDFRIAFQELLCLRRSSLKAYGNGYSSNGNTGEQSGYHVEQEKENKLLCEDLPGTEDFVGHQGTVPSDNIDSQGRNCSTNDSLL
Procedure, shortened: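 Cells (CHO, stable ADRB2 overexpression) incubated 18-20hr at 37C; compounds added from DMSO; agonist mix (1nM isoproterenol, 100uM IBMX, 25uM Ro-20-1724) added; 0.5hr RT; d2-cAMP and anti-cAMP-cryptate added; 1hr RT; 665/615 nm read.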

[15] = target: Beta-2 adrenergic receptor (Homo sapiens) (UniProt P07550); assay: Adrenergic beta2 receptor (ADRB2) small molecule agonists, cell-based qHTS assay (AID 1963593);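 further: CHO cells stably overexpressing human ADRB2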
Procedure, shortened: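 CHO cells stably over-expressing ADRB2 were plated overnight at 37C, then dosed with compounds plus a stimulation mix containing 100uM IBMX and 25uM Ro-20-1724 for 0.5hr at room temperature. cAMP was measured by HTRF competition, 1hr.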

[16] = target: D(2) dopamine receptor (Homo sapiens) (UniProt P14416); assay: Dopamine D2 receptor (DRD2) small molecule agonists, cell-based qHTS assay (AID 1963594); further: nearly all actives have a fitted effect of over 35% in size; further: potency means the concentration at half of the fitted maximal effect
D(2) dopamine receptor (Homo sapiens), sequence (P14416 whole entry, looked up): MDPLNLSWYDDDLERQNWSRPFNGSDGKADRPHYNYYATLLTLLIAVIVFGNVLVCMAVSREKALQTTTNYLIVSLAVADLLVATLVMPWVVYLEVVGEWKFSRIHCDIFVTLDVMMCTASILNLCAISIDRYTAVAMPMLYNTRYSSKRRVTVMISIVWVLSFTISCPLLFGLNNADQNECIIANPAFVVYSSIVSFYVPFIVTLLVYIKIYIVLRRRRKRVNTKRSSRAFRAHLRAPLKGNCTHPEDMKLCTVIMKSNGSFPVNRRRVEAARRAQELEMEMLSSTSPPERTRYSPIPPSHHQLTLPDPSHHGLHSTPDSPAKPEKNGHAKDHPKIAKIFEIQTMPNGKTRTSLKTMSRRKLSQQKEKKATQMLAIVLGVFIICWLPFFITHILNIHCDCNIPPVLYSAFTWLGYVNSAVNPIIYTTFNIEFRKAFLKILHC
Procedure, shortened: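 HEK293 cells stably expressing DRD2 were cultured 24 h at 37 C, then given Ro20-1724 (0.1 mM final) and compounds for 10 min at room temperature. NKH477 (200nM) was then added for 30 min. cAMP was read by HTRF.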

[17] = target: D(2) dopamine receptor (Homo sapiens) (UniProt P14416); assay: Dopamine D2 receptor (DRD2) small molecule antagonists, cell-based qHTS assay (AID 1963595; active means well fitted inhibition curve with a large enough effect in the signal ratio in the repeat runs, with a control signal flat; the % refers to the signal ratio; further: potency means the concentration at half of the fitted maximal effect)
Procedure, shortened: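 Human DRD2 antagonist qHTS measuring cAMP by HTRF. The cells are exposed to compound for 10 min, then to NKH477 (200 nM) and quinpirole (12 nM) for 30 min at RT, with Ro20-1724 (0.1 mM) present throughout.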

[18] = p53 small molecule agonists, cell-based qHTS assay (AID 1963582; active means well fitted activation curve with a large enough effect in the signal ratio in the repeat runs, not every such curve was filed as active; the % refers to the signal ratio)
Procedure, shortened: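 p53RE-bla beta-lactamase reporter cells rested 5 h at 37 C/5% CO2, then received compounds in DMSO by pin transfer and were incubated 16 h at 37 C. LiveBLAzer B/G FRET substrate was loaded for 2 h at room temperature before fluorescence reading.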

[19] = cAMP Responsive Elements (CRE) small molecule antagonists, cell-based qHTS assay (AID 1963591; active means well fitted inhibition curve with a large enough effect in the signal ratio in the repeat runs, not every such curve was filed as active; the % refers to the signal ratio)
Procedure, shortened: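 CRE-bla HEK293T cells were plated 18 h at 37 °C/5% CO2, pinned with compound in DMSO, then stimulated with NKH477 at 0.25 uM final for 3 h. LiveBLAzer B/G FRET substrate was added and plates incubated 2 h at room temperature.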

Measured: Potency

CCOP(=S)(OCC)Oc1ccc(S(C)=O)cc1 (centres undefined)
not listed: [18] | [19]
inactive: all other assays above

COc1cccc(C(=O)CCN[C@@H](C)[C@H](O)c2ccccc2)c1
active: [2] 33.5 µM | [17] 15 µM
not listed: [9] | [10] | [15] | [19]
inactive: all other assays above

CN1C(=S)CN=C(c2ccccc2)c2cc(Cl)ccc21
not listed: [18]
inactive: all other assays above

Cc1ccc(C)c2ccccc12
not listed: [13] | [17] | [18]
inactive: all other assays above

Nc1ccc(Sc2ccc(N)cc2)cc1
active: [2] 68.6 µM
not listed: [15] | [16] | [18]
inactive: all other assays above

CC(C)[C@]12CC(=O)[C@H](C)[C@H]1C2
not listed: [18] | [19]
inactive: all other assays above

ClC(Cl)Br
not listed: [14] | [18]
inactive: all other assays above

C[C@]12CC[C@@H]3c4ccc(OC(=O)N(CCCl)CCCl)cc4CC[C@H]3[C@@H]1CC[C@@H]2O
not listed: [18]
inactive: all other assays above

CCCSP(=O)(OCC)Oc1ccc(Br)cc1Cl (centres undefined)
not listed: [15] | [17] | [18]
inactive: all other assays above

COc1c2c(cc3c1OCO3)CCN(C)C2
active: [9] 16.3 µM | [10] 1.2 µM | [16] 6.68 µM
not listed: [18] | [19]
inactive: all other assays above

CCOP(=O)(O)C(N)=O
not listed: [12] | [15] | [18]
inactive: all other assays above

Cc1ccc(OP(=O)(Oc2ccccc2)Oc2ccccc2)cc1
not listed: [13] | [15] | [18]
inactive: all other assays above

CNN
not listed: [11] | [18]
inactive: all other assays above

O=[N+]([O-])c1cc(C(F)(F)F)c(Cl)c([N+](=O)[O-])c1Nc1ncc(C(F)(F)F)cc1Cl
active: [1] 9.69 µM | [2] 6.11 µM | [5] 1.23 µM | [6] 45.8 µM | [7] 25.7 µM | [8] 40.8 µM | [11] 0.472 µM
inactive: [3] | [4] | [10] | [12] | [16] | [17]

COC(=O)C1=CCCN(C)C1
active: [3] 1.07 µM
not listed: [11] | [12] | [14] | [18]
inactive: all other assays above

O=C(N[C@H]1CN2CCC1CC2)c1ccc2c(c1)OCCO2
not listed: [11] | [15] | [18] | [19]
inactive: all other assays above

CCOC(=O)CCN(SN(C)C(=O)Oc1cccc2c1OC(C)(C)C2)C(C)C
active: [2] 61.1 µM
not listed: [13] | [18] | [19]
inactive: all other assays above

Nc1ccc([N+](=O)[O-])cc1[N+](=O)[O-]
not listed: [9] | [15] | [16] | [18]
inactive: all other assays above

C=C(C)C(=O)OCCCCOC(=O)C(=C)C
not listed: [12] | [17] | [18]
inactive: all other assays above

O=[N+]([O-])c1cccc2cccc([N+](=O)[O-])c12
not listed: [9] | [12] | [13] | [14] | [15] | [18]
inactive: all other assays above

Clc1ccc(C(OCCN2CCCCC2)c2ccccc2)cc1 (centres undefined)
active: [11] 0.46 µM
not listed: [9] | [13] | [14] | [17] | [18]
inactive: all other assays above

CSC1=N[C@@](C)(c2ccccc2)C(=O)N1Nc1ccccc1
not listed: [11] | [18]
inactive: all other assays above

CC(Oc1cc(Cl)c(Cl)cc1Cl)C(=O)O (centres undefined)
not listed: [11] | [13] | [15] | [17] | [18] | [19]
inactive: all other assays above

C[N+](C)=CCl
not listed: [12] | [14] | [15] | [18]
inactive: all other assays above

CCOC(=O)CCl
not listed: [9] | [10] | [11] | [15] | [18] | [19]
inactive: all other assays above

c1csc(-c2ccc(-c3cccs3)s2)c1
active: [2] 8.63 µM
not listed: [9] | [11] | [13] | [16] | [18] | [19]
inactive: all other assays above
